Results as given in the supplement of paper PMC7801607.

How the values were obtained:
CHO = test: % viability of CHO cells (MTT); higher = less toxic; details: 48 h
How it was run: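 CHO cells were plated at 10^6 cells/well in 200 µL and allowed to attach overnight. Fresh medium with compound at 2 or 20 µM then replaced the old medium for 48 h. Percent viability, relative to untreated cells, came from a colorimetric tetrazolium (MTT) readout.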

HepG2-A16-CD81 = test: % inhibition of HepG2 viability (CellTiter-Glo); higher = more toxic; details: 5 µM
[1] = test system: Plasmodium falciparum NF54 stage IV/V gametocytes; test: % inhibition of gametocyte viability (PrestoBlue); higher = more inhibition; details: 48 h
How it was run: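 In a single run, percent inhibition of gametocyte viability was calculated relative to vehicle and kill controls. The wells held 100 µL of Stage IV/V NF54 gametocytes at 2% gametocytaemia and 5% haematocrit, with compound at 1 or 5 µM. Plates stood at 37 °C in hypoxic conditions for 48 h. After that, 10 µL PrestoBlue was added for 2 h, and 70 µL of supernatant was transferred for fluorescence reading at 612 nm.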

[2] = test system: Plasmodium falciparum NF54 asexual blood stage; test: % inhibition of asexual blood stage proliferation (pLDH); higher = more inhibition; details: 72 h
How it was run: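 Percent inhibition of asexual proliferation, normalised to controls, was determined in a screen repeated on two separate occasions. Plasmodium falciparum NF54 ring-stage cultures (1% haematocrit, 2% parasitaemia) received compound at 2 or 20 µM and were incubated for 72 h at 37 °C under 4% CO2, 3% O2 and 93% N2. A colorimetric parasite lactate dehydrogenase readout at 620 nm gave survival.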

[3] = test system: Plasmodium falciparum NF54 stage IV/V gametocytes; test: % inhibition of gametocyte viability (ATP bioluminescence); higher = more inhibition; details: 24 h
How it was run: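 Enriched stage IV/V NF54 gametocytes were exposed to compound at 1 or 5 µM for 24 h at 37 °C in 96-well plates. Percent inhibition of gametocyte viability was derived from a bioluminescent ATP readout, normalised to controls within a single run.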

[4] = test system: Plasmodium falciparum NF54 stage IV/V gametocytes; test: % inhibition of gametocyte viability (luciferase reporter); higher = more inhibition; details: 48 h
How it was run: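 Compound at 1 or 5 µM was added to stage IV/V NF54-Pfs16-GFP-Luc gametocytes (2% gametocytaemia, 2% haematocrit) and incubated stationary and hypoxic at 37 °C for 48 h. A GloMax-Multi+ reader measured luminescence over 10 s integration on 30 µL lysate plus 30 µL Promega luciferin substrate. Percent inhibition values were normalised to controls within a single run.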

[5] = test system: Plasmodium berghei ANKA liver stage in HepG2-A16-CD81; test: % inhibition of liver stage parasite viability (luciferase); higher = more inhibition; details: 5 µM; 48 h
Description: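 Single-concentration screen of the MMV Pandemic Response Box. P. falciparum NF54 asexual blood stages: pLDH assay, 72 h at 37 °C, 2 and 20 µM, n=2. Stage IV/V gametocytes (NF54): luciferase reporter (NF54-Pfs16-GFP-Luc, 48 h), ATP bioluminescence (24 h) and PrestoBlue (48 h) at 1 and 5 µM, n=1. P. berghei liver stage (luciferase in HepG2-A16-CD81, 48 h post infection) at 5 µM, n=4. All normalised to DMSO and kill controls as % inhibition.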
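Wherever % inhibition of HepG2 viability (CellTiter-Glo) is given: HepG2-A16-CD81 hepatoma cells plated as in the liver-stage assay but without sporozoites, with DMSO wells as negative and 25 µM puromycin as positive control.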

| Structure (SMILES) | % viability of CHO cells (CHO; 2 µM) | % viability of CHO cells (CHO; 20 µM) | % inhibition of HepG2 viability (HepG2-A16-CD81) | % inhibition of gametocyte viability ([1]; 1 µM) | % inhibition of gametocyte viability ([1]; 5 µM) | % inhibition of asexual blood stage proliferation ([2]; 2 µM) | % inhibition of asexual blood stage proliferation ([2]; 20 µM) | % inhibition of gametocyte viability ([3]; 1 µM) | % inhibition of gametocyte viability ([3]; 5 µM) | % inhibition of gametocyte viability ([4]; 1 µM) | % inhibition of gametocyte viability ([4]; 5 µM) | % inhibition of liver stage parasite viability [5] |
| --- | --- | --- | --- | --- | --- | --- | --- | --- | --- | --- | --- | --- |
| Oc1c(C(Nc2nc3ccccc3s2)c2ccc(OC(F)F)cc2)ccc2cccnc12 (stereo not drawn) | 79.6% | 74.4% | 45.6% | 26.7% | 60.6% | 70.5% | 65.8% | 22.2% | 24.6% | 12.2% | 54.3% | 52.7% |
| Cc1ccc(C)c(OCCCCCCN2C[C@H](O)[C@@H](O)[C@H](O)[C@H]2CO)c1 | 111% | 110% | 4.29% | < 0% | < 0% | 8.28% | 41.4% | 1.96% | < 0% | 5.24% | 11% | 11.6% |
| CC(C)(C)c1ccc(OCCn2nc(C(=O)O)c3ccccc3c2=O)cc1 | 100% | 104% | 1.37% | < 0% | < 0% | 4.78% | 19.9% | < 0% | < 0% | < 0% | < 0% | 3.4% |
| O=C(O)c1cc(-c2ccc(Br)cc2)nc2ccc(Cl)cc12 | 96.8% | 111% | 3.15% | 14.7% | 5.76% | 7.74% | -6.63% | < 0% | < 0% | < 0% | < 0% | -34.6% |
| O=P(O)(O)C(CCCc1cccc(Oc2ccccc2)c1)S(=O)(=O)O (stereo not drawn) | 113% | 109% | -5.33% | 12.4% | 30.6% | 34.7% | 69.9% | < 0% | < 0% | < 0% | 3% | 9.62% |
| COc1cc(C)c2c(Oc3cccc(C(F)(F)F)c3)c(OC)cc(NC(C)CCCN)c2n1 (stereo not drawn) | 95.6% | -0.735% | 3.86% | 47.9% | 71.7% | 56.5% | 92.1% | < 0% | 70% | < 0% | 79.6% | 38.2% |
| NC[C@H]1O[C@H](O[C@H]2[C@H](O)[C@@H](O[C@H]3O[C@H](CO)[C@@H](O)[C@H](N)[C@H]3O)[C@H](N)C[C@@H]2N)[C@H](N)C[C@@H]1O | 111% | 8.4% | -3.85% | < 0% | 1.53% | -2.54% | 18.7% | < 0% | < 0% | < 0% | 6.32% | 36.3% |
| CCC[C@H](NC(=O)[C@@H]1[C@H]2CCC[C@H]2CN1C(=O)[C@@H](NC(=O)[C@@H](NC(=O)c1cnccn1)C1CCCCC1)C(C)(C)C)C(=O)C(=O)NC1CC1 | 94.8% | 100% | -4.56% | < 0% | 7.89% | 49.1% | 57% | 6.88% | 10.7% | 3.5% | < 0% | – |
| Cc1ncc([N+](=O)[O-])n1CC(C)O (stereo not drawn) | 92.2% | 87.1% | 7.14% | 7.95% | 28.2% | 42.5% | 65.1% | 4.81% | < 0% | 8.84% | 10% | 13.9% |
| CC(C)(C)c1ccc(C(=O)NC(=O)N2CCCc3ccccc32)cc1 | 94.6% | 101% | -0.159% | < 0% | < 0% | -6.14% | -5.88% | < 0% | < 0% | < 0% | < 0% | 15.6% |
| [N-]=[N+]=N[C@H]1C[C@H](n2ccc(=O)[nH]c2=O)O[C@@H]1CO | 109% | 102% | -1.43% | 6.88% | 16.8% | -15.7% | 43.2% | 3% | < 0% | 11.1% | < 0% | -3.95% |
| CC(C)=CCC/C(C)=C/CNCCNC1C2CC3CC(C2)CC1C3 (stereo not drawn) | 93.3% | 65.4% | 17.1% | 51.3% | 89.7% | 11.7% | 93% | 78% | 90.8% | < 0% | 42.1% | 21.8% |
| COCCn1cnc2c(=O)[nH]c(Nc3ccccc3)nc21 | 103% | 63.9% | 5.25% | < 0% | 0.985% | 28.3% | 62.8% | 7.08% | 5.85% | 14.5% | 5.09% | 7.54% |
| Cn1cc(NC(=O)c2cc(NC(=O)c3ccc(/C=C/c4cnc5ccccc5c4)cc3)cn2C)cc1C(=O)NCCN1CCOCC1 | 34.6% | 14.9% | -5.82% | 18.3% | 55.1% | 68.7% | 94% | 22.3% | 15.5% | 64.1% | 67.1% | 85.8% |
| Cc1cc(C2CCCCC2)n(O)c(=O)c1 | 95.2% | 69.7% | 13.4% | < 0% | 58.2% | 9.8% | 77.8% | 36.1% | < 0% | < 0% | < 0% | 14.2% |
| Cc1cccc(CC(=O)N[C@H]2CCOC2=O)c1 | 95.4% | 98.6% | 5.04% | < 0% | 21.6% | 35.3% | 53.6% | < 0% | < 0% | < 0% | 5.44% | 4.19% |
| COc1ccc(C2CNC(=O)C2)cc1OC1CCCC1 (stereo not drawn) | 95.4% | 125% | -2.26% | < 0% | 12% | 28.3% | 40.1% | < 0% | < 0% | 8.32% | 7.49% | 29.1% |
